In the supplement of paper PMC3334620:
The full ranking holds about 33,000 sequences; the median of “E-score (-0.5 to 0.5)” is about -0.0014, and the highest 2% start at about 0.25. For the sample, the highest values were picked, then their nearest neighbours and some sequences at random.

molecular target: T1, Cad1 (UniProt P24813); test: PBM E-score (8-mer binding enrichment) (E-score (-0.5 to 0.5)); higher = stronger / more preferred TF binding; details: protein concentration: 100 nM; construct: GST-full length
T1 sequence: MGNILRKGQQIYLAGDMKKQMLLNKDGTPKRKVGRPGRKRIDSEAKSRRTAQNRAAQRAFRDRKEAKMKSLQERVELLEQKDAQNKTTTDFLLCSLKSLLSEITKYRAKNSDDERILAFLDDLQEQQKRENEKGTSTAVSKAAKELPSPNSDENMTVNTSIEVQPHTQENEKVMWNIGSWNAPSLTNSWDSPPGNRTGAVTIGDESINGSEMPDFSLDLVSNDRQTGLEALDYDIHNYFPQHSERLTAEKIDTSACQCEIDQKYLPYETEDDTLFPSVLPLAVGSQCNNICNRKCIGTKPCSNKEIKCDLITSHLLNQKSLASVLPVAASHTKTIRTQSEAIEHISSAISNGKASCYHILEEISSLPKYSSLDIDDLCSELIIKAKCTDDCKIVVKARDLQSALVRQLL
Procedure, shortened: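 E-scores (a modified Wilcoxon-Mann-Whitney statistic) were assigned by the Universal PBM Analysis Suite to every ungapped eight-base word pooled with its reverse complement. The input came from universal all-10-mer Agilent arrays made double-stranded by primer extension and probed with GST-tagged yeast transcription factors at about 100-200 nM. Fluorescent anti-GST detected bound protein, and masliner normalised the scans.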

Sequence	PBM E-score
GATGACAA	0.304
TCAGCTGA	0.31
AATCAGCG	0.211
ACTCGAGA	-0.0156
CGACAGTC	-0.12
CTTTAATA	0.218
AATCGAAG	0.182
GTTACGTA	0.0792
AACCGCTT	0.0439
ACTAATAC	0.301
CAGCAATA	0.188
GCAAATAC	0.0468
CAACAGGA	-0.182
AGCGCGCC	0.082
CAAGCGCA	0.262
GGGAAGAC	-0.154
GAGGTCGA	-0.153
CACCATCA	0.0657
CAGAATGG	-0.00601
AACCAATG	0.109
ATTACGAA	0.327
ACTGTAGC	-0.136
CGTATTAA	0.0596
ATTATCGA	0.107
ACCTTCAT	-0.0561

Sequence	PBM E-score
ATTACTCG	0.221
CTTAATAC	-0.0147
CAATTTAA	0.156
AGAATTCT	0.278
CCCCCTGA	-0.414
CGACTTAA	0.0481
AATTTTCC	0.26
CCCGCCGC	-0.0389
AGTATATC	0.0175
CAAGAGGG	-0.247
CATAATCA	0.175
CGTCCGGA	0.099
CAGCTAAA	-0.121
GTATAAAA	0.18
GGTATACA	0.0215
CCGAAACA	0.0714
AATTCGTA	0.0688
ATTAGTTG	0.216
TCGATCGA	0.27
TAATCCCA	-0.0386
CAGCCACC	-0.0873
GGGTAGAC	-0.191
AGATCAGG	-0.128
AGCAGATC	0.256
ACGTCCGA	-0.0154

Sequence	PBM E-score
AACTTGAT	0.268
CCGCTGTC	0.00182
AAGCCCAC	-0.0637
AACGCCTG	0.0294
GCTCGGTA	-0.203
CTTACAAG	0.0333
CACAGTAA	0.291
ATTATTTC	0.2
CACACTTC	0.0239
AAGGGGGT	-0.389
AAGCGATA	0.103
CGATCGAC	0.272
CTGGACGC	0.069
GACATTAA	0.124
TATCATGA	0.16
GTTAGTTA	0.155
AGGCTACA	0.00724
CTTCGCGA	0.143
ATATATAG	0.175
ATTCCTTC	0.105
ACTACTAA	0.158
TACTAATA	0.285
CCGATCGA	0.0111
ATTACATC	0.209
ACGAATAT	0.268

Sequence	PBM E-score
GAATAACA	0.252
ATGCATTC	0.196
CAGTTATA	-0.0494
GCTTACAA	0.308
AAGCGACT	-0.0195
ATGATATC	0.0971
CTTTGTCA	0.278
AATATTGC	0.294
TCGGTACA	-0.0456
CTCGGGCA	0.0974
AATATTTG	0.255
TATTACAA	0.152
CCGAACAA	0.107
AAATTACA	0.191
AGCTCGCA	0.0143
AGCTACTA	0.0659
AATTAATA	0.432
CTTATATA	0.331
GTATTAAC	-0.0392
ATTCGCGC	0.17
GGTAGCCA	-0.0237
ACCATCCG	-0.081
AATTTTGG	0.149
ACCGATGG	-0.143
AAACTTAA	0.171

Sequence	PBM E-score
CTCCCTGA	-0.247
CATTTATC	0.15
CACAAATC	0.126
ACACTATC	0.115
ACTTACAT	0.0914
ATATTTGC	0.306
AATTACAG	0.161
GGGACGAA	-0.108
CAACCGAA	0.168
ATGTAATA	0.334
ACAATAGA	-0.144
GCGTCGAA	0.116
CCTAATAC	0.013
CATCGATG	0.169
CCGACCTC	-0.0414
AGGTAAAT	-0.00978
GCGCGAAA	0.308
AATGGCCC	-0.158
GACTATCC	-0.0732
ATTGATTC	0.12
CACCGCCC	-0.0109
CGCGCTAG	0.238
AATAACGG	0.253
GCTACTAA	0.0213
TCGACAAA	0.195

Sequence	PBM E-score
ACGTAATC	0.286
CTTGGCTA	0.134
GCTGCCCC	-0.107
ATCTCGCA	0.0847
CGATAATC	-0.016
CCTTAGTA	0.0752
AACCCTCG	-0.0276
ATATGATA	0.285
CCGAAGAA	0.00754
ATATAATG	0.0839
TACGAAAA	0.0721
GTGCGGAA	0.0803
ACGATCGG	0.0625
AGCTAGCT	0.162
AAAGATAT	0.277
ATCAATTA	0.255
ATTAAAAT	0.253
GAACGTTC	-0.0713
CAATTACA	0.241
GCTAATCA	0.215
TTGGCAAA	0.121
AATTCGCC	0.154
ACGAACAA	0.184
CACAGCCG	0.0914
ATTCATGA	0.0482

Sequence	PBM E-score
ATTACAGG	0.228
CTGTAGCC	-0.0863
CGATCGAA	0.106
ATCGTTCA	0.0567
CGAAAATA	0.163
ACTACTAC	0.0727
TTACTAAA	0.374
AAATTAGA	0.191
GGCTTTAA	-0.12
CTCCGGAA	0.00101
ATTGGTCC	0.0438
ACGTCGGG	-0.269
AGCGGCTC	-0.0559
ATGATATG	0.29
CCGGAGAC	0.036
CTTCCGTC	-0.133
CTGTAATA	0.143
ATGACAAA	0.414
CACATATA	0.0867
GTTATTAA	0.291
TTGACAAA	0.294
AAATTTGT	0.277
